In the supplement of paper PMC8728848:
The sample as a whole holds a higher share of the strongest signals than the screen did.

Assays:
Experiment in all cases: glycan array binding signal (z-score within array); higher = stronger binding
Conditions in all cases: glycan notation: IUPAC condensed, linker removed
[1] = molecular target: Fuc(a1-2)Gal(b1-4)Glc6S
How it was run: (§1)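 Glycan array data came from 3228 arrays in the Consortium for Functional Glycomics database, and only arrays with an available protein sequence were kept. Glycan names were put into IUPAC-condensed notation, and columns mapping to the same glycan were averaged. The binding signal is a within-array Z-score, averaged across arrays of one protein sequence run at different concentrations or buffers and across linkers. A negative Z-score can be read as non-binding.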

[2] = molecular target: Fuc(a1-2)[Gal(a1-3)]Gal(b1-4)GlcNAc
How it was run: as §1

[3] = molecular target: Fuc(a1-2)[Gal(a1-3)]Gal(b1-4)GlcNAc(b1-3)[Fuc(a1-2)[Gal(a1-3)]Gal(b1-4)GlcNAc(b1-6)]GalNAc
How it was run: as §1

[4] = molecular target: Fuc(a1-2)[Gal(a1-3)]Gal(b1-4)[Fuc(a1-3)]GlcNAc(b1-3)GalNAc
How it was run: as §1

[5] = molecular target: Fuc(a1-3)[Gal(b1-4)]GlcNAc(b1-4)Gal(b1-4)[Fuc(a1-3)]GlcNAc
How it was run: as §1

[6] = molecular target: Gal(a1-3)Gal(b1-4)GlcNAc(b1-2)Man(a1-3)[Gal(a1-3)Gal(b1-4)GlcNAc(b1-2)Man(a1-6)]Man(b1-4)GlcNAc(b1-4)GlcNAc
How it was run: as §1

[7] = molecular target: Gal(a1-3)Gal(b1-4)GlcNAc(b1-6)GalNAc
How it was run: as §1

[8] = molecular target: Gal(a1-3)Gal(b1-4)[Fuc(a1-3)]GlcNAc(b1-2)Man(a1-3)[Gal(a1-3)Gal(b1-4)[Fuc(a1-3)]GlcNAc(b1-2)Man(a1-6)]Man(b1-4)GlcNAc(b1-4)GlcNAc
How it was run: as §1

[9] = molecular target: Gal(b1-3)[Neu5Ac(a2-6)]GlcNAc(b1-4)Gal(b1-4)Glc
How it was run: as §1

[10] = molecular target: Gal(b1-4)GalNAc(a1-3)[Fuc(a1-2)]Gal(b1-4)GlcNAc
How it was run: as §1

[11] = molecular target: Gal(b1-4)GlcNAc
How it was run: as §1

[12] = molecular target: Gal(b1-4)GlcNAc(b1-2)Man
How it was run: as §1

[13] = molecular target: Gal(b1-4)GlcNAc(b1-2)Man(a1-6)[Man(a1-3)]Man(b1-4)GlcNAc(b1-4)GlcNAc
How it was run: as §1

[14] = molecular target: Gal(b1-4)GlcNAc(b1-2)[Gal(b1-4)GlcNAc(b1-4)]Man(a1-3)[Gal(b1-4)GlcNAc(b1-2)[Gal(b1-4)GlcNAc(b1-6)]Man(a1-6)]Man(b1-4)GlcNAc(b1-4)GlcNAc
How it was run: as §1

[15] = molecular target: Gal(b1-4)GlcNAc(b1-3)Gal(b1-4)Glc
How it was run: as §1

[16] = molecular target: Gal(b1-4)GlcNAc(b1-3)Gal(b1-4)GlcNAc(b1-2)[Gal(b1-4)GlcNAc(b1-3)Gal(b1-4)GlcNAc(b1-6)]Man(a1-6)[Gal(b1-4)GlcNAc(b1-3)Gal(b1-4)GlcNAc(b1-2)Man(a1-3)]Man(b1-4)GlcNAc(b1-4)GlcNAc
How it was run: as §1

[17] = molecular target: Gal(b1-4)GlcNAc(b1-3)Gal(b1-4)GlcNAc(b1-3)Gal(b1-4)GlcNAc
How it was run: as §1

[18] = molecular target: Gal(b1-4)GlcNAc(b1-3)Gal(b1-4)GlcNAc(b1-3)Gal(b1-4)GlcNAc(b1-2)[Gal(b1-4)GlcNAc(b1-3)Gal(b1-4)GlcNAc(b1-3)Gal(b1-4)GlcNAc(b1-6)]Man(a1-6)[Gal(b1-4)GlcNAc(b1-3)Gal(b1-4)GlcNAc(b1-3)Gal(b1-4)GlcNAc(b1-2)Man(a1-3)]Man(b1-4)GlcNAc(b1-4)[Fuc(a1-6)]GlcNAc
How it was run: as §1

[19] = molecular target: Gal(b1-4)GlcNAc(b1-3)Gal(b1-4)GlcNAc(b1-3)Gal(b1-4)GlcNAc(b1-3)Gal(b1-4)GlcNAc(b1-3)Gal(b1-4)GlcNAc(b1-2)[Gal(b1-4)GlcNAc(b1-3)Gal(b1-4)GlcNAc(b1-3)Gal(b1-4)GlcNAc(b1-3)Gal(b1-4)GlcNAc(b1-3)Gal(b1-4)GlcNAc(b1-6)]Man(a1-6)[Gal(b1-4)GlcNAc(b1-3)Gal(b1-4)GlcNAc(b1-3)Gal(b1-4)GlcNAc(b1-3)Gal(b1-4)GlcNAc(b1-3)Gal(b1-4)GlcNAc(b1-2)Man(a1-3)]Man(b1-4)GlcNAc(b1-4)[Fuc(a1-6)]GlcNAc
How it was run: as §1

[20] = molecular target: Gal(b1-4)GlcNAc(b1-3)[Gal(b1-4)GlcNAc(b1-6)]Gal(b1-4)GlcNAc
How it was run: as §1

[21] = molecular target: Gal3S(b1-4)GlcNAc6S
How it was run: as §1

[22] = molecular target: Gal3S4S(b1-4)GlcNAc
How it was run: as §1

[23] = molecular target: Gal3S6S(b1-4)GlcNAc
How it was run: as §1

[24] = molecular target: GalNAc(b1-3)Gal(a1-6)Gal(b1-4)Glc
How it was run: as §1

[25] = molecular target: GalNAc(b1-3)GalNAc
How it was run: as §1

[26] = molecular target: GlcNAc(b1-3)Gal(b1-4)GlcNAc(b1-3)[GlcNAc(b1-3)Gal(b1-4)GlcNAc(b1-3)]GalNAc
How it was run: as §1

[27] = molecular target: Man(a1-2)Man(a1-3)[Man(a1-2)Man(a1-6)]Man(a1-6)[Man(a1-3)[Man(a1-6)]Man(a1-6)]Man(b1-4)GlcNAc(b1-4)GlcNAc
How it was run: as §1

[28] = molecular target: Man(a1-2)Man(a1-3)[Man(a1-6)]Man(a1-6)[Man(a1-2)Man(a1-3)]Man(b1-4)GlcNAc(b1-4)GlcNAc
How it was run: as §1

[29] = molecular target: Man(a1-2)Man(a1-6)[Man(a1-3)]Man(a1-6)[Man(a1-2)Man(a1-2)Man(a1-3)]Man(b1-4)GlcNAc(b1-4)GlcNAc
How it was run: as §1

[30] = molecular target: Man(a1-3)[Man(a1-6)]Man
How it was run: as §1

[31] = molecular target: Man(a1-3)[Man(a1-6)]Man(a1-6)[Man(a1-2)Man(a1-3)]Man(b1-4)GlcNAc(b1-4)GlcNAc
How it was run: as §1

[32] = molecular target: Man(a1-3)[Man(a1-6)]Man(a1-6)[Man(a1-3)]Man
How it was run: as §1

[33] = molecular target: Man(a1-3)[Man(a1-6)]Man(a1-6)[Man(a1-3)]Man(b1-4)GlcNAc(b1-4)GlcNAc
How it was run: as §1

[34] = molecular target: Man(a1-3)[Man(a1-6)]Man(b1-4)GlcNAc(b1-4)GlcNAc
How it was run: as §1

[35] = molecular target: Man(a1-3)[Man(a1-6)]Man(b1-4)GlcNAc(b1-4)[Fuc(a1-6)]GlcNAc
How it was run: as §1

[36] = molecular target: Neu5Ac(a2-3)Gal(b1-3)GalNAc(b1-4)[Neu5Ac(a2-8)Neu5Ac(a2-3)]Gal(b1-4)Glc
How it was run: as §1

[37] = molecular target: Neu5Ac(a2-3)Gal(b1-4)GlcNAc(b1-3)Gal(b1-4)GlcNAc(b1-2)Man(a1-3)[Neu5Ac(a2-3)Gal(b1-4)GlcNAc(b1-3)Gal(b1-4)GlcNAc(b1-2)Man(a1-6)]Man(b1-4)GlcNAc(b1-4)GlcNAc
How it was run: as §1

[38] = molecular target: Neu5Ac(a2-3)Gal(b1-4)GlcNAc(b1-3)Gal(b1-4)GlcNAc(b1-3)GalNAc
How it was run: as §1

[39] = molecular target: Neu5Ac(a2-3)[GalNAc(b1-4)]Gal(b1-4)GlcNAc(b1-3)GalNAc
How it was run: as §1

[40] = molecular target: Neu5Ac(a2-6)Gal(b1-4)GlcNAc(b1-2)Man(a1-3)Man(b1-4)GlcNAc(b1-4)GlcNAc
How it was run: as §1

[41] = molecular target: Neu5Ac(a2-6)Gal(b1-4)GlcNAc(b1-2)Man(a1-3)[GlcNAc(b1-4)][Neu5Ac(a2-6)Gal(b1-4)GlcNAc(b1-2)Man(a1-6)]Man(b1-4)GlcNAc(b1-4)GlcNAc
How it was run: as §1

[42] = molecular target: Neu5Ac(a2-6)Gal(b1-4)GlcNAc(b1-3)Gal(b1-4)GlcNAc(b1-3)Gal(b1-4)GlcNAc(b1-2)Man(a1-3)[Neu5Ac(a2-6)Gal(b1-4)GlcNAc(b1-3)Gal(b1-4)GlcNAc(b1-3)Gal(b1-4)GlcNAc(b1-2)Man(a1-6)]GalNAc
How it was run: as §1

[43] = molecular target: Neu5Ac(a2-6)GalNAc(b1-4)GlcNAc6S
How it was run: as §1

[44] = molecular target: Neu5Ac(a2-8)Neu5Ac(a2-3)Gal(b1-3)GalNAc(b1-4)[Neu5Ac(a2-3)]Gal(b1-4)Glc
How it was run: as §1

[45] = molecular target: Neu5Ac(a2-8)Neu5Ac(a2-3)Gal(b1-4)GlcNAc
How it was run: as §1

[46] = molecular target: Neu5Ac(a2-8)Neu5Ac(a2-8)Neu5Ac
How it was run: as §1

[47] = molecular target: Neu5Ac(b1-6)GalNAc
How it was run: as §1

[48] = molecular target: Neu5Gc(a2-3)Gal(b1-3)[Fuc(a1-4)]GlcNAc
How it was run: as §1

[49] = molecular target: Neu5Gc(a2-6)Gal(b1-4)GlcNAc
How it was run: as §1

B1: GNA (Galanthus nivalis), P30617 (protein)
chain: MAKASLLILAAIFLGVITPSCLSDNILYSGETLSTGEFLNYGSFVFIMQEDCNLVLYDVDKPIWATNTGGLSRSCFLSMQTDGNLVVYNPSNKPIWASNTGGQNGNYVCILQKDRNVVIYGTDRWATGTHTGLVGIPASPPSEKYPTAGKIKLVTAK
- glycan array binding signal (z-score) [1]: -0.048
- glycan array binding signal (z-score) [2]: -0.241
- glycan array binding signal (z-score) [3]: -0.171
- glycan array binding signal (z-score) [4]: -0.127
- glycan array binding signal (z-score) [5]: -0.127
- glycan array binding signal (z-score) [6]: 2.17
- glycan array binding signal (z-score) [7]: -0.182
- glycan array binding signal (z-score) [8]: -0.106
- glycan array binding signal (z-score) [9]: -0.195
- glycan array binding signal (z-score) [10]: -0.192
- glycan array binding signal (z-score) [11]: -0.172
- glycan array binding signal (z-score) [12]: -0.167
- glycan array binding signal (z-score) [13]: 3.11
- glycan array binding signal (z-score) [14]: 0.166
- glycan array binding signal (z-score) [15]: -0.076
- glycan array binding signal (z-score) [16]: -0.093
- glycan array binding signal (z-score) [17]: -0.163
- glycan array binding signal (z-score) [18]: -0.116
- glycan array binding signal (z-score) [19]: -0.018
- glycan array binding signal (z-score) [20]: -0.21
- glycan array binding signal (z-score) [21]: 0.332
- glycan array binding signal (z-score) [22]: -0.065
- glycan array binding signal (z-score) [23]: -0.101
- glycan array binding signal (z-score) [24]: -0.142
- glycan array binding signal (z-score) [25]: -0.175
- glycan array binding signal (z-score) [26]: -0.172
- glycan array binding signal (z-score) [27]: 6.07
- glycan array binding signal (z-score) [28]: 2.23
- glycan array binding signal (z-score) [29]: 3.2
- glycan array binding signal (z-score) [30]: 4.73
- glycan array binding signal (z-score) [31]: 5.86
- glycan array binding signal (z-score) [32]: 3.04
- glycan array binding signal (z-score) [33]: 5.35
- glycan array binding signal (z-score) [34]: 9.48
- glycan array binding signal (z-score) [35]: 6.97
- glycan array binding signal (z-score) [36]: -0.155
- glycan array binding signal (z-score) [37]: 0.02
- glycan array binding signal (z-score) [38]: -0.172
- glycan array binding signal (z-score) [39]: -0.073
- glycan array binding signal (z-score) [40]: -0.17
- glycan array binding signal (z-score) [41]: -0.182
- glycan array binding signal (z-score) [42]: -0.029
- glycan array binding signal (z-score) [43]: -0.173
- glycan array binding signal (z-score) [44]: -0.169
- glycan array binding signal (z-score) [45]: -0.178
- glycan array binding signal (z-score) [46]: -0.155
- glycan array binding signal (z-score) [47]: -0.21
- glycan array binding signal (z-score) [48]: -0.154
- glycan array binding signal (z-score) [49]: -0.116
